System: Salmonella enterica serovar Typhimurium 14028s
Assay: approximate change in surviving CFU after surface colonization relative to water-only control (log10 CFU/mL change); higher = more surviving bacteria (less inhibition of surface colonization)
Conditions: not stated (Biolog proprietary concentration), surface: plastic 96-well plate, 20-24 h at 25 °C

C[C@@H](O)[C@H](N)C(=O)O [L-Threonine]
approximate change in surviving CFU (log10) (Biolog plate: PM1, Biolog well: G4): 1.03
approximate change in surviving CFU (log10) (Biolog plate: PM3, Biolog well: B11): -0.129

N[C@H](CC(=O)O)C(=O)O [D-Aspartic Acid]
approximate change in surviving CFU (log10) (Biolog plate: PM1, Biolog well: D2): 1.01
approximate change in surviving CFU (log10) (Biolog plate: PM3, Biolog well: C5): 0.816

O=c1ccn([C@@H]2O[C@H](CO)[C@@H](O)[C@H]2O)c(=O)[nH]1 [Uridine]
approximate change in surviving CFU (log10) (Biolog plate: PM1, Biolog well: D12): 1.74
approximate change in surviving CFU (log10) (Biolog plate: PM3, Biolog well: F11): -0.236

CC[C@H](C)[C@H](N)C(=O)O [L-Isoleucine]
approximate change in surviving CFU (log10) (Biolog plate: PM2, Biolog well: G9): 0.794
approximate change in surviving CFU (log10) (Biolog plate: PM3, Biolog well: B4): -0.0429

NCCc1ccc(O)cc1 [Tyramine]
approximate change in surviving CFU (log10) (Biolog plate: PM1, Biolog well: H4): 0.537
approximate change in surviving CFU (log10) (Biolog plate: PM3, Biolog well: E3): -1.37

NCC(=O)O [Glycine]
approximate change in surviving CFU (log10) (Biolog plate: PM2, Biolog well: G5): 0.494
approximate change in surviving CFU (log10) (Biolog plate: PM3, Biolog well: B2): 0.15

N[C@@H](CCC(=O)O)C(=O)O [L-Glutamic Acid]
approximate change in surviving CFU (log10) (Biolog plate: PM1, Biolog well: B12): 1.24
approximate change in surviving CFU (log10) (Biolog plate: PM3, Biolog well: A12): 0.279

C[C@H](O)[C@@H](O)[C@@H](O)[C@H](O)C=O [L-Fucose]
approximate change in surviving CFU (log10) (Biolog plate: PM1, Biolog well: B4): 1.33

O=C1CC[C@@H](C(=O)O)N1 [L-Pyroglutamic Acid]
approximate change in surviving CFU (log10) (Biolog plate: PM2, Biolog well: H3): -0.0858
approximate change in surviving CFU (log10) (Biolog plate: PM3, Biolog well: D3): -0.258

N[C@H](CO)C(=O)O [D-Serine]
approximate change in surviving CFU (log10) (Biolog plate: PM1, Biolog well: B1): 1.14
approximate change in surviving CFU (log10) (Biolog plate: PM3, Biolog well: C8): 0.279

N[C@@H](CCO)C(=O)O [L-Homoserine]
approximate change in surviving CFU (log10) (Biolog plate: PM2, Biolog well: G7): 0.923
approximate change in surviving CFU (log10) (Biolog plate: PM3, Biolog well: C11): 0.365

O=c1[nH]cnc2c1ncn2[C@@H]1O[C@H](CO)[C@@H](O)[C@H]1O [Inosine]
approximate change in surviving CFU (log10) (Biolog plate: PM1, Biolog well: F12): 1.65
approximate change in surviving CFU (log10) (Biolog plate: PM3, Biolog well: F12): -0.365

C[C@H](N)C(=O)O [L-Alanine]
approximate change in surviving CFU (log10) (Biolog plate: PM1, Biolog well: G5): 0.987
approximate change in surviving CFU (log10) (Biolog plate: PM3, Biolog well: A7): 0.129

O=C(O)[C@@H]1CCCN1 [L-Proline]
approximate change in surviving CFU (log10) (Biolog plate: PM1, Biolog well: A8): 0.107
approximate change in surviving CFU (log10) (Biolog plate: PM3, Biolog well: B9): 0.0858

CC(C)C[C@H](N)C(=O)O [L-Leucine]
approximate change in surviving CFU (log10) (Biolog plate: PM2, Biolog well: G10): 0.451
approximate change in surviving CFU (log10) (Biolog plate: PM3, Biolog well: B5): -0.236

NC(=O)[C@H]1O[C@@H](O)[C@H](O)[C@@H](O)[C@@H]1O [Glucuronamide]
approximate change in surviving CFU (log10) (Biolog plate: PM1, Biolog well: H7): 1.03
approximate change in surviving CFU (log10) (Biolog plate: PM3, Biolog well: E6): 0.622

CC(N)=O [Acetamide]
approximate change in surviving CFU (log10) (Biolog plate: PM2, Biolog well: G1): -0.365
approximate change in surviving CFU (log10) (Biolog plate: PM3, Biolog well: E4): -1.76

N[C@@H](CC(=O)O)C(=O)O [L-Aspartic Acid]
approximate change in surviving CFU (log10) (Biolog plate: PM1, Biolog well: A7): 0.644
approximate change in surviving CFU (log10) (Biolog plate: PM3, Biolog well: A10): 0.451

N[C@@H](Cc1ccccc1)C(=O)O [L-Phenylalanine]
approximate change in surviving CFU (log10) (Biolog plate: PM2, Biolog well: H2): -0.322
approximate change in surviving CFU (log10) (Biolog plate: PM3, Biolog well: B8): -0.215

N[C@@H](Cc1c[nH]cn1)C(=O)O [L-Histidine]
approximate change in surviving CFU (log10) (Biolog plate: PM2, Biolog well: G6): 1.01
approximate change in surviving CFU (log10) (Biolog plate: PM3, Biolog well: B3): 0.279

Nc1ncnc2c1ncn2[C@@H]1O[C@H](CO)[C@@H](O)[C@H]1O [Adenosine]
approximate change in surviving CFU (log10) (Biolog plate: PM1, Biolog well: E12): 0.622
approximate change in surviving CFU (log10) (Biolog plate: PM3, Biolog well: F3): 0.751

Cc1cn([C@H]2C[C@H](O)[C@@H](CO)O2)c(=O)[nH]c1=O [Thymidine]
approximate change in surviving CFU (log10) (Biolog plate: PM1, Biolog well: C12): 1.5
approximate change in surviving CFU (log10) (Biolog plate: PM3, Biolog well: F9): -0.193

CC(C)[C@H](N)C(=O)O [L-Valine]
approximate change in surviving CFU (log10) (Biolog plate: PM2, Biolog well: H4): 0.15
approximate change in surviving CFU (log10) (Biolog plate: PM3, Biolog well: C2): -0.386

N=C(N)NCCC[C@H](N)C(=O)O [L-Arginine]
approximate change in surviving CFU (log10) (Biolog plate: PM2, Biolog well: G4): 0.966
approximate change in surviving CFU (log10) (Biolog plate: PM3, Biolog well: A8): 0.236

C[C@@H](N)C(=O)O [D-Alanine]
approximate change in surviving CFU (log10) (Biolog plate: PM1, Biolog well: A9): 0.622
approximate change in surviving CFU (log10) (Biolog plate: PM3, Biolog well: C3): 0.343

CSCC[C@H](N)C(=O)O [L-Methionine]
approximate change in surviving CFU (log10) (Biolog plate: PM2, Biolog well: G12): 0.365
approximate change in surviving CFU (log10) (Biolog plate: PM3, Biolog well: B7): -0.88

NCCC[C@H](N)C(=O)O [L-Ornithine]
approximate change in surviving CFU (log10) (Biolog plate: PM2, Biolog well: H1): 0.708
approximate change in surviving CFU (log10) (Biolog plate: PM3, Biolog well: C12): 0.172

NCC(=O)N[C@@H](CCC(N)=O)C(=O)O
approximate change in surviving CFU (log10) (Biolog plate: PM3, Biolog well: H9): 0.129

O=C(O)CO [Glycolic Acid]
approximate change in surviving CFU (log10) (Biolog plate: PM1, Biolog well: F9): 0.736
approximate change in surviving CFU (log10) (Biolog plate: PM2, Biolog well: E9): 0.644
